Compounds with a hit are over-represented: about 6.8% of the library has one in this group of screens.
T cruzi growth-1: T. cruzi proliferation inhibition; T. cruzi beta-gal in NIH3T3, GalScreen luminescence, 90 h; AID 624255; 77,000 compounds, 5.9% hits; inhibition, % at 8.34 µM;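 active means mean inhibition above about 93%, with at least 55% of replicates each passing it, limit read from the data, passing the limit was not always enough; inconclusive means only one of those two conditions holds; inactive means neither condition holds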
Pf Dd2 growth: P. falciparum Dd2 growth inhibition. 94,000 compounds, 2.3% hits. SYBR Green, 72 h; hits give low values. activity change, % at 10 µM; in the data active means activity change below about -80%; inconclusive means no clear call, values can overlap the other calls
C diff growth: blocks growth of Clostridium difficile; Clostridium difficile clinical isolate growth, OD600, 24 h; hits give low values; growth activity, negative = inhibition, % at 16 µg/mL (by protocol); 86,000 compounds, 0.25% hits;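 active means mean growth activity at or below -80% and every replicate also at or below -80%; inconclusive means mean at or below -80% but some replicate above -80%; inactive means mean growth activity above -80%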
T cruzi growth-2: inhibitors of T. cruzi proliferation. shares compounds with T cruzi growth-1. T. cruzi beta-gal in NIH3T3, GalScreen luminescence, 90 h. inhibition, % at 8.35 µM. 5,600 compounds, 72% hits. AID 651739;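 active means mean replicate inhibition above about 95% and at least 55% of replicates individually reaching it, limit read from the data; inconclusive means only one of the two criteria is met; inactive means neither criterion is met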
T cruzi growth-3: inhibitors of T. cruzi proliferation | shares compounds with T cruzi growth-1 | T. cruzi beta-gal in NIH3T3, GalScreen luminescence, 90 h | inhibition, % at 2.09 µM | 5,600 compounds, 21% hits;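 active means mean inhibition above about 95%, with at least 55% of replicates also reaching it, limit read from the data; inconclusive means meets just one of the two conditions; inactive means meets neither condition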
NIH3T3 tox: kills mouse NIH/3T3 fibroblasts | shares compounds with T cruzi growth-1 | NIH/3T3 viability, CellTiter-Glo ATP luminescence, 90 h | cytotoxicity (signal decrease), % at 8.35 µM | 5,600 compounds, 14% hits;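 active means mean signal decrease across replicates above about 35% based on untreated-well scatter, with enough replicates individually passing, limit read from the data; inconclusive means no rule stated though some were filed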
NIH3T3 tox 2: cytotoxicity in mouse NIH/3T3 fibroblasts. 5,600 compounds, 56% hits. shares compounds with T cruzi growth-1. NIH/3T3 viability, CellTiter-Glo ATP luminescence, 90 h. inhibition, % at 24.9 µM;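 active means mean loss of cell viability signal at or above a set limit, and enough replicates individually reaching it; inconclusive means meets only the mean limit or only the replicate share; inactive means meets neither condition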
A number is an active result; . = inactive; ? = inconclusive; / = no result shown.

SMILES	T cruzi growth-1	Pf Dd2 growth	C diff growth	T cruzi growth-2	T cruzi growth-3	NIH3T3 tox	NIH3T3 tox 2
C[C@H]1CN([C@@H](C)CO)S(=O)(=O)c2ccc(C3=CCCCC3)cc2O[C@H]1CN(C)C(=O)c1ccccc1	.	.	.	/	/	/	/
COc1ccc(S(=O)(=O)N(C)C[C@H]2OCCCC[C@H](C)Oc3ccc(NC(=O)NC4CCCCC4)cc3C(=O)N([C@H](C)CO)C[C@@H]2C)cc1	104.4	.	.	112.1	.	.	.
CCCN(C)C[C@H]1OCCCC[C@@H](C)Oc2ccc(NC(=O)c3ccccc3)cc2C(=O)N([C@H](C)CO)C[C@H]1C	.	.	.	/	/	/	/
CO[C@@H]1CN(C)C(=O)c2ccc(NS(=O)(=O)c3ccc(Cl)cc3)cc2OC[C@H](C)NC[C@H]1C	.	.	.	/	/	/	/
CCC(=O)N1C[C@@H](O)COC[C@H]2O[C@@H](CC(=O)NC)CC[C@@H]21	.	.	.	/	/	/	/
Cc1cc(C(=O)Nc2cccc3c2O[C@H](CN(C)Cc2ccc(C(=O)Nc4ccccc4N)cc2)[C@H](C)CN([C@@H](C)CO)C3=O)n(C)n1	93	-82	.	.	.	46	91
C[C@@H]1CN([C@@H](C)CO)C(=O)c2cccc(NC(=O)c3ccc(-c4nccs4)cc3)c2O[C@H]1CN(C)CC1CCCCC1	99	.	.	117	.	.	.
O=C(c1ccc(F)cc1)N1CCCCN2[C@@H](CO)[C@H](c3ccc(-c4ccc(F)cc4)cc3)[C@@H]2C1	104	.	.	.	.	44	106
C[C@H]1CN([C@@H](C)CO)S(=O)(=O)c2ccc(C#CCN(C)C)cc2O[C@@H]1CN(C)C(=O)c1ccccc1F	98.9	.	.	105.4	.	.	.
CNC[C@@H]1OCc2cn(nn2)CCCC(=O)N([C@@H](C)CO)C[C@@H]1C	.	.	.	/	/	/	/
C[C@@H]1CN([C@@H](C)CO)C(=O)Cc2cc(NC(=O)Nc3cccc4ccccc34)ccc2O[C@H]1CN(C)C(=O)NC1CCCCC1	.	.	.	/	/	/	/
C[C@H]1CN([C@@H](C)CO)C(=O)c2cccc(NC(=O)NC3CCCCC3)c2O[C@H]1CN(C)Cc1ccc(C(=O)Nc2ccccc2N)cc1	?	.	/	101	?	.	?
COc1ccc(S(=O)(=O)N2C[C@@H](O)COC[C@@H]3O[C@H](CC(=O)NCc4ccc(Cl)c(Cl)c4)CC[C@H]32)cc1	143	.	.	110	.	?	33
COc1cccc(-c2ccc3c(c2)[C@H]2[C@H](CCN2S(=O)(=O)c2cn(C)cn2)[C@H](CO)N3)c1	.	.	.	/	/	/	/
O=C(C[C@@H]1CC[C@@H]2[C@H](COC[C@@H](O)CN2C(=O)Nc2ccc(C(F)(F)F)cc2)O1)NCC1CCCCC1	/	.	.	/	/	/	/
Cc1ccc(S(=O)(=O)N(C)C[C@H]2OCCCC[C@@H](C)Oc3ccc(NC(=O)CCCN(C)C)cc3C(=O)N([C@@H](C)CO)C[C@H]2C)cc1	.	.	/	/	/	/	/
O=C(C[C@H]1CC[C@@H](NC(=O)C2CCC2)[C@H](CO)O1)NCCCN1CCOCC1	/	.	.	/	/	/	/
C[C@H](CO)N1C[C@H](C)[C@@H](CN(C)Cc2ccccc2)OCCCC[C@H](C)Oc2ccc(NC(=O)c3ccccc3)cc2C1=O	.	.	.	/	/	/	/
CCCNC(=O)C[C@H]1CC[C@@H]2[C@H](COC[C@H](O)CN2Cc2ccc(Cl)c(Cl)c2)O1	.	.	.	/	/	/	/
O=C(C1CCCCC1)N1C[C@@H]2[C@H](c3ccccc31)[C@H](CO)N2C(=O)Cc1ccccn1	.	.	.	/	/	/	/
COc1ccc(S(=O)(=O)N(C)C[C@H]2Oc3c(NC(=O)Nc4ccc(C(F)(F)F)cc4)cccc3C(=O)N([C@@H](C)CO)C[C@@H]2C)cc1	.	.	.	/	/	/	/
COc1ccccc1-c1ccc([C@@H]2[C@H](CO)N3CCCCN(C(=O)CN4CCOCC4)C[C@@H]23)cc1	.	.	.	/	/	/	/
C[C@@H]1CN([C@H](C)CO)C(=O)Cc2cc(NC(=O)CCC(F)(F)F)ccc2O[C@@H]1CN(C)Cc1ccc(-c2ccccc2)cc1	.	.	.	/	/	/	/
C[C@H]1CN([C@@H](C)CO)S(=O)(=O)c2ccc(C#CC3CC3)cc2O[C@@H]1CN(C)CC1CCOCC1	?	.	.	103	.	.	99
Cc1ccc(S(=O)(=O)Nc2ccc3c(c2)C(=O)N([C@@H](C)CO)C[C@H](C)[C@@H](CN(C)S(=O)(=O)c2ccc(F)cc2)OCCCC[C@H](C)O3)cc1	/	.	.	/	/	/	/
SMILES	T cruzi growth-1	Pf Dd2 growth	C diff growth	T cruzi growth-2	T cruzi growth-3	NIH3T3 tox	NIH3T3 tox 2
C[C@@H]1CN([C@@H](C)CO)C(=O)c2cccc(NC(=O)C3CCOCC3)c2O[C@H]1CN(C)Cc1ccc(C(=O)Nc2ccccc2N)cc1	107	.	.	105	.	.	.
C[C@H]1CN([C@@H](C)CO)C(=O)c2c(c3ccccc3n2C)-c2ccccc2CO[C@@H]1CN(C)Cc1ccccc1	/	.	.	/	/	/	/
N#C[C@@H]1[C@@H](c2ccc(C#CC3(O)CCCC3)cc2)[C@@H](CO)N1C(=O)C1CC1	.	.	.	/	/	/	/
COc1ccc(S(=O)(=O)N(C)C[C@H]2OCCCC[C@H](C)Oc3ccc(NC(=O)Nc4ccc(C(F)(F)F)cc4)cc3C(=O)N([C@H](C)CO)C[C@@H]2C)cc1	.	.	.	/	/	/	/
CN(C)C(=O)[C@@H]1[C@@H](CO)[C@@H]2Cn3c(cccc3=O)[C@@H]2N1C(=O)NC1CCCC1	/	.	.	/	/	/	/
C[C@@H]1CN([C@@H](C)CO)C(=O)c2cc(NS(=O)(=O)c3ccc(Cl)cc3)ccc2O[C@H]1CN(C)Cc1ccc(C(F)(F)F)cc1	.	.	.	/	/	/	/
COc1ccc(C#Cc2ccc3c(c2)O[C@@H](CN(C)C(=O)NC2CCCCC2)[C@@H](C)CN([C@H](C)CO)S3(=O)=O)cc1	?	-81	.	95	113	.	.
O=C(CN1CCOCC1)N1CCCCN2[C@@H](CO)[C@@H](c3ccc(/C=C/c4ccccc4)cc3)[C@@H]2C1	105	.	.	105	.	.	105
C[C@H](CO)N1C[C@H](C)[C@@H](CN(C)Cc2ccccc2)Oc2cc(C#CC3CC3)ccc2S1(=O)=O	128	.	.	97	.	.	105
C[C@@H]1CCCCO[C@H](CN(C)C(=O)NC2CCCCC2)[C@H](C)CN([C@H](C)CO)C(=O)c2cc(NC(=O)C3CCCCC3)ccc2O1	.	.	.	/	/	/	/
O=C(Nc1ccc2c(c1)[C@@H]1C[C@@H](CC(=O)N3CCCCC3)O[C@H](CO)[C@@H]1O2)C1CCOCC1	.	.	/	/	/	/	/
C[C@@H]1CN([C@@H](C)CO)C(=O)Cc2cc(NS(=O)(=O)c3ccc(F)cc3)ccc2O[C@@H]1CN(C)C(=O)Nc1cccc2ccccc12	.	.	.	/	/	/	/
C[C@H](CO)N1C[C@H](C)[C@H](CN(C)C(=O)NC2CCCCC2)OCCCC[C@H](C)Oc2ccc(NS(=O)(=O)c3cn(C)cn3)cc2C1=O	.	.	.	/	/	/	/

Assay outcomes: PubChem, Broad Institute
